# Experimental data taken from PubChem BioAssay (Tox21).
# Records with an inconclusive call do not appear. Activity calls are given as the source filed them. Calls follow the shape of the dose curve; as a rule, active = well fitted cell-killing curve with a large enough effect in the repeat runs; inconclusive = weak or mixed curves, or effect the other way; inactive = no such curve, though single readings can be large or run the other way. Positions of bridges follow the written chain, without caps; N, C: chain ends. Where a SMILES comes first, the peptide text is derived from it. Non-standard residues stand in square brackets, D forms with d. Residues, ends and D or L forms follow the SMILES beside them. hArg = N=C(N)NCCCC[C@H](N)C(=O)O; Mpa = O=C(O)CCS
# Experiment: qHTS assay to identify small molecule antagonists of the retinoid-related orphan receptor gamma (ROR-gamma) signaling pathway - cell viability counter screen (AID 1159520); also: nearly all actives have a fitted effect of over 50% in size
# Conditions: Tet-on RORgamma CHO cells viability, ATP luminescence, 16 h; series mostly up to 92.4 µM
# Text: U.S. Tox21 Program National Center for Advancing Translational Sciences [NCATS] NIH Chemical Genomics Center [NCGC] U.S. Environmental Protection Agency [EPA] National Institutes of Environmental Health Sciences [NIEHS] National Toxicology Program [NTP] U.S. Food and Drug Administration [FDA] Tox21 Assay Overview: Nuclear steroid hormone receptors are involved in many biological processes including inflammatory responses, cell proliferation, and apoptosis. Environmental factors or compounds disrupting these nuclear receptor pathways and gene expression may promote susceptibility to immunotoxicants and autoimmune diseases. One important group of these expression factors are the retinoid-related orphan receptors. To assess compounds that may interfere with the retinoid-related orphan receptor gamma (ROR-gamma) transcription factor, a cell-based luciferase assay was used. The CHO cell-based assay utilizes a TET-inducible ROR expression factor and ROR response element-LUC reporter gene. Reporter gene activity was induced using Doxycycline Hyclate and measured after 16 hr incubation. Tet-on ROR gamma CHO cells were used to screen against the Tox21 10K compound library for cytotoxicity by measuring the viability of the cells based on the quantitation of the ATP.
# Tox21 Assay Protocol Summary: Tet-on ROR gamma CHO cells were dispensed at 1,000 cells in 4 uL of culture medium per well into white wall/solid bottom 1536-well plates using a Multidrop Combi (Thermo Scientific, Waltham, MA) dispenser. Following incubation at 37 C and 5% CO2 for 4 hr, 23 nL of compounds dissolved in DMSO, positive controls or DMSO only were transferred by a Pintool station (Kalypsys, San Diego, CA) and after 2 hr incubation at 37 C, one ul of 1 uM (final concentration) of Doxycycline Hyclate was added to all the wells by using a Flying Reagent Dispenser (FRD) (Aurora Discovery, San Diego, CA). After 16 hr incubation at 37 C and 5% CO2, 5 uL of CellTiter-Glo reagent (Promega Corporation, Madison, WI) was added to each assay plate using FRD. After 30 min incubation at room temperature, luminescence was quantified on a ViewLux plate reader (Perkin Elmer, Waltham, MA).
row,SMILES,outcome
1,CC(C)c1ccc(C=O)cc1,inactive
2,CC1OCCC1=O (stereo not given),inactive
3,Cc1c(Cl)cccc1Cl,inactive
4,CO[C@@]1(NC(=O)Cc2cccs2)C(=O)N2C(C(=O)O)=C(COC(N)=O)CS[C@@H]21,inactive
5,COc1c2occc2c(OC)c2c(=O)cc(C)oc12,inactive
6,C=CC/C=C/C,inactive
7,N#CCC(=O)NN,inactive
8,CCCC(CC)c1ccccc1 (stereo not given),inactive
9,NC(=O)[C@@H]1CSSCCC(=O)N[C@@H](CCCCN=C(N)N)C(=O)NCC(=O)N[C@@H](CC(=O)O)C(=O)N[C@@H](Cc2c[nH]c3ccccc23)C(=O)N2CCC[C@H]2C(=O)N1 ([Mpa][hArg]GDWPC-NH2; disulfide 1-7),inactive
10,CCCCCCCCCOC(=O)c1ccccc1C(=O)OCCCCCCCCC,inactive
11,CN(C)CCCO[C@@H]1[C@H]2OC(C)(C)O[C@H]2O[C@@H]1C(O)CO (stereo not given in full),inactive
12,NCC1(Cc2noc(=O)[nH]2)CCCCC1,inactive
13,COC(=O)c1cc(Cl)cc(Cl)c1,inactive
14,COc1cc(/C=C/C(N)=O)cc(OC)c1OC,inactive
15,O=C(O)c1cc2ccccc2nc1C(=O)O,inactive
16,Cc1c(NC(=O)c2cccnc2)c(=O)n(-c2ccccc2)n1C,inactive
17,CCNC(=O)NCc1cccc(Cl)c1,inactive
18,C=C(C)C1CC=C(C)C(=O)C1 (stereo not given),inactive
19,O=NN(CCCl)C(=O)NC1CCCCC1,inactive
20,CCC[C@@H]1C[C@@H](C(=O)N[C@@H]([C@H]2O[C@H](SC)[C@H](O)[C@@H](O)[C@H]2O)[C@@H](C)O)N(C)C1,inactive

row,SMILES,outcome
1,COC(=O)c1ccccc1C(=O)O,inactive
2,CCCCOC(=O)[C@H](C)O,inactive
3,CC(C)(C)NC[C@H](O)COc1cccc2c1CCCC2=O,inactive
4,OCC(O)CN1CCN(c2ccccc2)CC1 (stereo not given),inactive
5,CCCCCC(C)O (stereo not given),inactive
6,O=C1CCC(=O)N1Cl,inactive
7,CC(=O)CCc1ccc(OC(C)=O)cc1,inactive
8,Cc1cc(C)c(C(=O)O)c(C)c1,inactive
9,CN(C)CCN(C)CCO,inactive
10,CC(=O)OC1CCCCC1C(C)(C)C (stereo not given),inactive
11,C=CCCCC,inactive
12,CCC(C(=O)OCCN1CCOC(c2ccccc2)C1C)c1ccccc1 (stereo not given),inactive
13,CCCSSCCC,inactive
14,O=C(CCCCC(=O)Nc1c(I)cc(I)c(C(=O)O)c1I)Nc1c(I)cc(I)c(C(=O)O)c1I,inactive
15,CCN1CCCC1CN (stereo not given),inactive
16,COS(=O)(=O)O,inactive
17,CO/N=C(/C(=O)N[C@@H]1C(=O)N2C(C(=O)[O-])=C(C[n+]3ccn4ncccc43)CS[C@H]12)c1nsc(N)n1,inactive
18,CC1CCc2c(N3CCC(O)CC3)c(F)cc3c(=O)c(C(=O)O)cn1c23 (stereo not given),inactive
19,OC[C@H]1O[C@@H](O[C@@H]2[C@@H](CO)O[C@](O)(CO)[C@H]2O)[C@H](O)[C@@H](O)[C@H]1O,inactive
20,CC(=O)N[C@@H](CO)C(=O)N[C@@H](CC(=O)O)C(=O)N[C@@H](CCCCN)C(=O)N1CCC[C@H]1C(=O)O (Ac-SDKP-OH),inactive
